Results published in PubChem BioAssay (EPA / NIEHS).
Records with an inconclusive call do not appear. Activity calls are given as the source filed them. Rule for the calls: active = hit-call score of the fitted dose curve at least 0.9, where 1 is the maximum; inconclusive = response in the unintended direction; inactive = score below 0.9.

Test: ACEA_ER_AUC_viability: ACEA Biosciences xCELLigence Real-Time Cell Analysis on Estrogen Receptor Agonism for Viability (AID 2283782);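 note: continuous compound exposure with impedance area under curve over 80 h; hit means loss of impedance signal meaning reduced cell growth or viability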
Procedure, shortened: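 T-47D human breast cells in phenol red-free RPMI1640 with 10% charcoal-stripped FBS were dosed with an 8-point 1:4 dilution series from 100 uM top final concentration, in duplicate. Impedance-based growth was followed for 80 h; AUC analysed versus DMSO.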

SMILES	outcome	AC50
CC(=O)OCCC(C)CC(C)(C)C (stereo not drawn)	inactive	–
CCC(=O)OCc1ccccc1	inactive	–
CCCC(=O)OCCC(C)CCC=C(C)C (stereo not drawn)	–	77.8 µM (active)
N#Cc1ccccc1	inactive	–
[Ca+2]	inactive	–
C=COCCOCCOCCOC=C	inactive	–
CC(C)c1cccc(O)c1	inactive	–
CC(C)[C@@H]1CC[C@@H](C)CC1=O	inactive	–
O=C(O)Cc1cccc2ccccc12	inactive	–
CCCC(C)C=O (stereo not drawn)	–	20.8 µM (active)
C=CCOC(=O)CCC1CCCCC1	–	75.5 µM (active)
O=C(O)CCCCCCCCCCC(=O)O	–	37.7 µM (active)
Nc1cccc(S(=O)(=O)c2cccc(N)c2)c1	inactive	–
NC(=O)c1ccccc1Cl	–	27.1 µM (active)
C=CC(=O)OCCOCCOCC	–	81.2 µM (active)
CC(CCO)CCc1ccccc1 (stereo not drawn)	–	50 µM (active)
COc1cc(C=O)ccc1OC(=O)C(C)C	inactive	–

SMILES	outcome	AC50
CCCCC(CC)COCCC#N (stereo not drawn)	inactive	–
C=C(C)C(=O)O[C@H]1C[C@@H]2CC[C@@]1(C)C2(C)C	inactive	–
C=CC(C)(O)CCC=C(C)CCC=C(C)C (stereo not drawn)	–	67.1 µM (active)
CCCCCCCCCCCCN	–	66.3 µM (active)
NCCNCCN	inactive	–
CC1(C)[C@H]2CC[C@]1(C)[C@H](O)C2	inactive	–
O=C(Cl)c1cccc(C(=O)Cl)c1	inactive	–
NCCOCCO	inactive	–
CC(C)(N)CO	inactive	–
CC(C)c1ccc(C(C)C)cc1	inactive	–
CC1CCC2CC1C2(C)C (stereo not drawn)	inactive	–
Nc1ccc(S(N)(=O)=O)cc1	inactive	–
Nc1nc2ccc([N+](=O)[O-])cc2s1	–	50 µM (active)
NCCCCCCN	inactive	–
CCCc1ccccc1O	–	64.2 µM (active)
O=C(O)CCCCCCCC(=O)O	inactive	–
